40 sequences from the OligoGym collection can be followed below.
Also: reference of the scale not given here.

One experiment concerns the target SPESP1. Description: pooled miR-30 sensor sort-seq; sequence = guide strand. To be noted: shRNA.
Consider TTGTTTTTAATTTATGTTCTGC, for which the sensor-assay potency score (higher = more potent) came out at 0.0799.

For TATTGAATACTGTAGCAGCTTT, the sensor-assay potency score (higher = more potent) was -0.369.

With TTGTTTGGTTTGATCGACCAGA, the sensor-assay potency score (higher = more potent) was -0.327.

In the case of TCCATGTGTAACTAGCTCCTTA, the sensor-assay potency score (higher = more potent) is -0.658.

In the case of TTAATTTATGTTCTGCTGCTGC, the sensor-assay potency score (higher = more potent) is -0.241.

Take TTTCTATCGCAGTTTCACCTGA: the sensor-assay potency score (higher = more potent) is -0.0302.

The sequence TTGTTTTGCAGCTGGCTCCGGC yielded a sensor-assay potency score (higher = more potent) of -0.682.

A further experiment addresses SPINK5. The experiment is described as above. The conditions noted are these: shRNA.
TTGTATAGAACTTTCCATCAGC: the sensor-assay potency score (higher = more potent) is -0.111.

Sequence TTTTCTTGAAGCTTTGCCCTTT gave a sensor-assay potency score (higher = more potent) of 0.275.

The sequence TTGAGAAGCTCTAACATGGGAT yielded a sensor-assay potency score (higher = more potent) of -0.174.

With TTTTGTTTCTAGCTCGTGCTTC, the sensor-assay potency score (higher = more potent) was 0.162.

With TTATTGATGTGCATCTTGCCAT, the sensor-assay potency score (higher = more potent) was -0.0441.

TTGTGCATCCAAGTCTTCCATC displayed a sensor-assay potency score (higher = more potent) of -1.09.

As for ATACTCAGCACATTCGTCCTGA, the sensor-assay potency score (higher = more potent) was determined as 0.519.

In the case of TCTCTTTTGACTTTTGCTCTGG, the sensor-assay potency score (higher = more potent) is -0.0301.

TTGCTCTTGCTCTTTCTTCTTG returned a sensor-assay potency score (higher = more potent) of -0.499.

In turn, TTTCTTTTGCTTCTTGCTGGAA had a sensor-assay potency score (higher = more potent) of -0.544.

For the sequence TTTAAAATCATCACAATTCAGC, the sensor-assay potency score (higher = more potent) is -0.669.

For the sequence TTGAAAAAATTTCTTATCCTGG, the sensor-assay potency score (higher = more potent) was -0.827.

The next experiment concerns the target SPINK6. Described as above. The conditions noted are these: shRNA.
The sequence TGCTTTAGGCTAATCTTTCCAC displayed a sensor-assay potency score (higher = more potent) of -0.643.

The sequence TAAAAAGCAGAAAAGAGCCAGA yielded a sensor-assay potency score (higher = more potent) of -0.281.

On to TAGACATACATTGAACTCCTCA, for which the sensor-assay potency score (higher = more potent) was -0.369.

Sequence TATTGCCATATGTCTGGCCATC gave a sensor-assay potency score (higher = more potent) of -1.73.

ACAGTCAACCTGTCCTCCCTGA displayed a sensor-assay potency score (higher = more potent) of -0.55.

In turn, TTCCCGAGTGCAGTAGACCTTG registered a sensor-assay potency score (higher = more potent) of -0.732.

Regarding GAACTCACCACAGTCAACCTGT, the sensor-assay potency score (higher = more potent) was -0.413.

In turn, TAATCTTTCCACCACTTTTCAC had a sensor-assay potency score (higher = more potent) of -1.05.

TTAGATTCCCGAGTGCAGTAGA gave a sensor-assay potency score (higher = more potent) of 0.5.

TTTATTGCCATATGTCTGGCCA showed a sensor-assay potency score (higher = more potent) of -0.38.

In turn, TGAATTAAAGGAATCCACCAGC displayed a sensor-assay potency score (higher = more potent) of -0.148.

As for TTAGGCTAATCTTTCCACCACT, the sensor-assay potency score (higher = more potent) is -0.87.

For another experiment, the target named is SPOCK1. The experiment is described as above. The conditions noted are these: shRNA.
TCATAGTTCATGTCCAACTTGT gave a sensor-assay potency score (higher = more potent) of 0.349.

TATTTGTCCACACACCAGCACT yielded a sensor-assay potency score (higher = more potent) of -1.26.

The sequence TCCAACTTGTTGAACATCCAGC registered a sensor-assay potency score (higher = more potent) of -1.54.

For TTTGTCATCATCCTCATCCTCA, the sensor-assay potency score (higher = more potent) was determined as 0.0865.

Turning to TTGTCTGTGCAGGCACTCCTTT, the sensor-assay potency score (higher = more potent) was -0.821.

In turn, TTGTCTAGGAAATTGCCGTGGT registered a sensor-assay potency score (higher = more potent) of 0.282.

In the case of TTGCACTTGGATGTGTAGGAGT, the sensor-assay potency score (higher = more potent) is -0.759.

With TAATCATCGTCTCGAAAGCGGT, the sensor-assay potency score (higher = more potent) is -1.33.

TTCATATTCTAGGTCATCCAGC registered a sensor-assay potency score (higher = more potent) of -0.469.
